# Assay results: PubChem BioAssay (NCI)
# About 83,000 compounds went through this panel and 20% of them were active in at least one assay; those are over-represented in the sample as a whole.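 Testing used 96-well plates and a 48-hour single-concentration exposure. Example: -40 means 40% of the starting cells died.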 Active and inactive are the calls of the source. How the source made its calls: active means growth percent below 10; inactive means the rest.
# System: MDA-MB-435 melanoma
# Experiment: NCI-60 one-dose screen, 48 h (100 = growth as untreated, 0 = no growth, -100 = all killed)
# Conditions: 10 µM unless noted
row,Compound,growth
1,COc1ccc2c(c1)C(Br)=C(CCO)C2c1ccccc1 (stereo not given),91.8% (inactive)
2,C=C1C(=O)O[C@H]2[C@H]1CC/C(Cn1cc(-c3ccc(F)cc3)nn1)=C\CC[C@@]1(C)O[C@@H]21,-31.4% (active)
3,OCC1OC(n2cnc3c(Cl)ncnc32)CC1O (stereo not given),104% (inactive)
4,Cn1cc(-c2csc(-c3cn(CCN)c4ccccc34)n2)c2cccnc21,16.6% (inactive)
5,COc1cc(/C=C2\C(=O)N(CC(O)COc3cc(O)c4c(=O)cc(-c5ccccc5)oc4c3)c3ccccc32)cc(OC)c1O (stereo not given),54.7% (inactive)
6,C=C(C)[C@@H]1CC[C@]2(C(=O)O)CC[C@]3(C)[C@H](CC[C@@H]4[C@@]5(C)C/C(=C/c6ccc(OC)cc6)C(=O)C(C)(C)[C@@H]5CC[C@]43C)[C@@H]12,30.3% (inactive)
7,O=C1c2cccc3cccc(c23)C(=O)N1CC#Cc1ccc2c3c(cccc13)C(=O)N(CCO)C2=O,92.7% (inactive)
8,CN1CCN(CCOc2ccc(-c3cnc4c(-c5ccccc5F)cnn4c3)cc2)CC1,-29.2% (active)
9,CCN(CC)CCCCCCNc1ccnc2cc(Cl)ccc12,88.5% (inactive)
10,C/C(Cc1ccc(Cl)cc1)=C(/c1ccc(Cl)cc1)c1ccc(OCCN2CCCC2)cc1,82% (inactive)
11,Cc1ccc(N(CC(=O)Nc2ccc(S(=O)(=O)N3CCC(N4CCCC4)CC3)cc2)S(=O)(=O)c2ccc(Cl)cc2)cc1,-87.6% (active)
12,Cn1cc(-c2csc(-c3c[nH]c4ccccc34)n2)c2cccnc21,-13.9% (active)
13,C(=C\c1c[nH]c2ccccc12)/c1ccc2ccccc2n1,93% (inactive)
14,COc1cccc(-c2nn(-c3ccccc3)cc2-c2ccnc(NCCCNS(=O)(=O)c3ccc(Cl)cc3)c2)c1,42.9% (inactive)
15,Cc1ccncc1C(=O)O,101% (inactive)
16,Cc1cccc(C)c1NC(=O)CSC(=S)N1CCN(CCOCCO)CC1,108% (inactive)
17,Cc1cc(Cl)nc(N(CCNc2ccnc3cc(Cl)ccc23)Cc2ccco2)n1,41.9% (inactive)
18,COC(=O)[C@]12CC[C@@H](C)[C@H](C)[C@@H]1C1=CC[C@@H]3[C@@]4(C)C[C@@H](O)[C@H](O)[C@@](C)(CO)C4=CC[C@@]3(C)[C@]1(C)CC2,-53.1% (active)
19,Fc1ccc2nc(-c3cc(-c4ccc5c(c4)OCO5)n[nH]3)[nH]c2c1,46.4% (inactive)
20,COc1cc2[nH]c(C(=O)c3cc(OC)c(OC)c(OC)c3)c(N)c2cc1C#CCO,-27.1% (active)
21,COc1ccc(-c2cc(-c3cccs3)n(N=O)c(=O)c2C#N)cc1,125% (inactive)
22,Cc1ccc(Sc2sc(-c3ccccc3)nc2[P+](c2ccccc2)(c2ccccc2)c2ccccc2)cc1,-16.3% (active)
23,NS(=O)(=O)c1ccc(CCNC(=O)/C=C/c2ccc(Cl)cc2)cc1,95.6% (inactive)
24,Cc1cc2nc3c4cc(Cl)ccc4n(CCN(C)C)c3nc2cc1C,1.97% (active)
25,Cc1ccc(S(=O)(=O)Nc2ccc(-c3cc(-c4cccc(F)c4)c(C#N)c(N)n3)cc2)cc1,19.6% (inactive)
